# Assay results as given in PubChem BioAssay (NCI).
# This is part of a sample that, as a whole, favours compounds with a hit. Of some 83,000 tested, about 20% had one in any assay.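 Compound tested at a single concentration for 48 hours in 96-well plates; a percent growth value below 10 was scored as active.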 Values without a mark were called inactive. Activity calls are given as the source filed them.
# What was measured:
# Experiment in all cases: NCI-60 one-dose screen, 48 h (100 = growth as untreated, 0 = no growth, -100 = all killed)
# Settings in all cases: 10 µM unless noted
# [1] = tested on: T-47D breast
# [2] = tested on: BT-549 breast
# [3] = tested on: MDA-MB-435 melanoma
# [4] = tested on: SW-620 colon
# [5] = tested on: MCF7 breast
# [6] = tested on: HCT-116 colon
# [7] = tested on: HCC-2998 colon
# [8] = tested on: MDA-MB-468 breast
# [9] = tested on: KM12 colon
Compound,growth [1],growth [2],growth [3],growth [4],growth [5],growth [6],growth [7],growth [8],growth [9]
Cc1ccc([C@H]2C(C(=O)c3ccc(Cl)cc3)C3(N[C@@H]2c2ccccc2)C(=O)Nc2ccc(Br)cc23)cc1 (some centres undefined),41.1%,96.3%,67.6%,70.6%,21.2%,30.7%,25.7%,59.5%,
COc1ccc(/C=N/NC(=O)Cn2nc(Cc3ccc(OC)cc3)c3onc(C)c3c2=O)cc1,40.7%,36.9%,62%,56.6%,45%,32.3%,6.89% (active),67.4%,
COc1ccc2c(c1)c(-c1cc(N)n3nc(-c4cn(C)c5ccccc45)cc3n1)cn2C,-57.4% (active),-22.4% (active),-75.6% (active),-58.5% (active),-60.6% (active),-88.6% (active),-82% (active),-34.6% (active),
CN(C)c1nc(NCCNS(=O)(=O)c2ccc(C3=Nc4c(N)nc(N)nc4NC(c4ccc(C(F)(F)F)cc4)C3)cc2)nc(Nc2ccc(F)cc2)n1 (centres undefined),9.22% (active),19.3%,9.17% (active),11.7%,-28.2% (active),2.12% (active),-32.1% (active),-46.2% (active),
COc1ccc(C2=NN(c3ccccc3)C(c3ccc(OC)c(OCc4ccccc4)c3)C2)cc1OC (centres undefined),84.4%,107%,97.2%,101%,84.9%,74.8%,107%,101%,
Cc1cc2nc3c([nH]c2cc1C)c1ccc(=O)cc1n3CCN(C)C,60%,65.5%,45%,22.6%,12%,14.4%,26.8%,43%,
O=C(c1ccccc1)c1ccc2nc(-c3ccc(F)cc3)[nH]c2c1,47.5%,40.1%,57.6%,28.2%,35.9%,41.7%,91%,42.8%,
CC(=O)Nc1ccc(-n2cnc3ccc(-c4ccc(O)cc4)cc32)cc1,47.9%,51.4%,44.7%,39.2%,10.6%,20.2%,66.3%,22%,17.8%
O=C(CN1C(=O)/C(=C/c2ccccc2F)SC1=S)N1CCOCC1,61.4%,111%,94.1%,32.6%,35.3%,45.3%,116%,-7.25% (active),
O=c1[nH]c2ccccc2cc1CSc1cccc(Nc2nccc(-c3ccc4ccccc4c3)n2)c1,60.9%,85.4%,87.9%,105%,85.1%,79.7%,97.3%,80.4%,
Cc1occc1C(=O)NN1C(=O)/C(=C/C=C/c2ccc([N+](=O)[O-])o2)SC1=S,-15.9% (active),-91% (active),-66.2% (active),-43.2% (active),-33% (active),-73.2% (active),-75% (active),-52.3% (active),-66.2% (active)
COc1cccc(COc2ccc(NC(=O)Nc3ccc(Cl)c(C(F)(F)F)c3)cc2)c1,19.5%,37.9%,58.9%,49.3%,24.3%,18.8%,46.8%,2.67% (active),6.06% (active)
CC(C)CSc1nc(NCCc2c[nH]c3ccccc23)c(C#N)c(-c2ccccc2)n1,30.9%,92.6%,71.7%,36.1%,20.1%,11.6%,43.5%,20.8%,
CCCCCCCCc1ccc(C(=O)Nc2ccc(C)cc2C(=O)O)cc1C,94.4%,101%,105%,97.2%,93.8%,84%,106%,92.8%,
O=c1[nH]c2ccccc2cc1CSc1nccc(-c2ccc3ccccc3c2)n1,41.8%,44.8%,17.3%,51.2%,47%,41.7%,83.5%,-17.2% (active),
CC(C)c1sc(NC(=O)c2cc(NC(=O)c3cc(NC(=O)c4nccn4C)cn3C)cn2C)nc1C(=O)NCCCN(C)C,75.8%,57.7%,70.9%,66.6%,69.7%,44.2%,84.3%,65.3%,111%
Cc1cc2nc3c4ccccc4n(CCCN(C)C)c3nc2cc1C,-10.7% (active),-78.2% (active),-93% (active),-16.3% (active),-30% (active),3.73% (active),-81.4% (active),-56.9% (active),
CN(C)c1nc(NCCNS(=O)(=O)c2ccc(C(=O)/C=C/c3ccc(F)cc3)cc2)nc(Nc2ccc(F)cc2)n1,-42.1% (active),-88.7% (active),-92.6% (active),-95.3% (active),-82.8% (active),-86.8% (active),-95.9% (active),-82.8% (active),-93.6% (active)
O=C(NN1C(=O)/C(=C/C=C/c2ccc([N+](=O)[O-])o2)SC1=S)c1cccc(O)c1,-44.1% (active),-96% (active),-93.3% (active),-71.1% (active),-61.9% (active),-77.1% (active),-94.8% (active),-73.4% (active),-92.6% (active)
C#C[C@]1(O)CC[C@H]2[C@@H]3CC=C4c5sc(-c6ccc(O)c(O)c6)nc5CC[C@]4(C)[C@H]3CC[C@@]21C,-25.7% (active),-93.3% (active),-62.3% (active),-76.6% (active),-72.8% (active),-88.8% (active),-83.9% (active),-71.7% (active),
CCOC(=O)/C=C/c1cccc2c1C(=O)NC(C)(c1cc3cc(Br)ccc3oc1=O)N2 (centres undefined),18.2%,-66.3% (active),54.7%,61.2%,35.3%,32.2%,68.8%,32.3%,41.1%
CC(=O)Nc1ccc(C(=O)NC(=S)Nc2ccc(S(N)(=O)=O)cc2)cc1,73.8%,94.4%,97.5%,98%,93%,99.4%,97.2%,80.2%,
COc1cc2c(c(OC)c1OC)C(=O)CC(c1cccc(NC(=O)c3cc(N)ccc3Cl)c1)O2 (centres undefined),35.4%,23.3%,-41.3% (active),37.4%,14%,34.7%,95.7%,5.35% (active),49.2%
COc1cc2nc(SCc3ccccc3)n(-c3ccc(Cl)cc3)c(=O)c2cc1OC,45%,0.336% (active),30.3%,9.44% (active),14.7%,-41% (active),20.3%,-10.9% (active),
CC(=O)Oc1ccc(/C=C/C(=O)N[C@@H](Cc2ccccc2)C(O)C(=O)NCc2ccccc2)cc1OC(C)=O (some centres undefined),90.9%,81.6%,71.7%,93.2%,81.9%,78.4%,96.3%,78.1%,86.3%
Cn1cc(-c2nc(N)nnc2-c2c[nH]c3ccc(F)cc23)c2cccnc21,19.4%,38%,49.6%,46.7%,21.2%,43.2%,72.8%,7.74% (active),60.9%
CCN1C(=O)N(CC)C2NNC(Sc3c(C(=O)O)c4ccccc4n(C4CCCC4)c3=O)=NC21 (centres undefined),61.4%,6.1% (active),-29.3% (active),30.6%,16.6%,4.07% (active),26.4%,58.1%,3.71% (active)
CC(=O)OC[C@@]1(C)C2CC[C@]3(C)C(CC=C4C5CC(C)(C)CC[C@]5(C(=O)Nc5cccc(C)c5)CC[C@]43C)[C@@]2(C)C[C@@H](OC(C)=O)[C@@H]1OC(C)=O (some centres undefined),24.3%,47.4%,48.2%,40.5%,24.9%,21.8%,49%,1.92% (active),48.7%
O=C(/C=C/c1ccc(O)c(O)c1)NC1CCOC1O (centres undefined),92.8%,108%,101%,109%,90.7%,103%,99.2%,109%,
